RORgamma inh = ROR gamma (mouse) transcription inhibition | P51450 | Drosophila S2 Gal4-RORgamma UAS-luciferase reporter, 20 h | Potency, µM (series often up to 53.6 µM), actives largely listed as inhibitors | 310,000 tested, 5.4% active | AID 2551; also: nearly all actives have a fitted effect of over 60% in size
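Stably transfected Drosophila Schneider cells are the test system, with ROR gamma fused to Gal4 and luciferase under UAS control; luminescence is read after 20 hr of 700 uM copper sulfate induction at ambient temperature.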
VP16 counter = Gal4-VP16 reporter inhibition counter-screen. Drosophila S2 Gal4-VP16 UAS-luciferase, luminescence, 20 h. Potency, µM (top dose mostly 53.6 µM), hits mostly inhibitors. 310,000 tested, 3.5% active. AID 2546;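 also: Gal4-VP16 expression switched on by copper sulfate through the metallothionein promoter; nearly all actives have a fitted effect of over 50% in size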
PINK1 modulator = changes PINK1 expression | Potency, µM (top dose mostly 76.6 µM), hits mostly activators | 410,000 tested, 0.2% active | PINK1 immunofluorescence, high-content cytometry, 24 h; active = well fitted activation curve with a large enough effect; inconclusive = small, poorly fitted or top-dose-only effect; cell line not stated here; also: nearly all actives have a fitted effect of over 65% in size
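Stable cell line, 250 cells/well, 12 h attachment; compounds pinned at 5 concentrations, 24 h; CCCP control. Fixed with nuclear dye, primary antibodies 12 h at 10 degrees C, secondary plus cell stain; laser-scanning cytometer read.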
Sfp inh = blocks B. subtilis Sfp PPTase activity; Potency, µM, actives largely listed as inhibitors; Biochemical Sfp PPTase activity, qHTS; 310,000 tested, 3.5% active;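 also: the enzyme is Sfp with the accession as filed and its product quenches rhodamine fluorescence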
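Sfp 15 nM + cpd, 15 min RT; start w/ rhodamine-CoA 5 uM, BHQ-2-YbbR 12.5 uM (final); 50 mM Hepes pH 7.6, 10 mM MgCl2, 0.01% NP-40, 0.01% BSA; read 525/598 nm at 0 and 30 min.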
Epigenetic reg = derepresses silenced GFP reporter in murine cells. murine LDR cells, GFP reporter derepression, 30 h. Potency, µM (top dose mostly 53.9 µM), hits mostly activators. 280,000 tested, 0.2% active; also: nearly all actives have a fitted effect of over 60% in size
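Murine LDR cells bearing a silenced CMV-driven GFP reporter were exposed to compound for 30 h at 37 C. After PBS washes, GFP-positive cells (20-120 um objects) counted by laser-scanning microplate cytometry.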
ClpP mod = qHTS Assay for Activators of ClpP; purified B. subtilis ClpP, FRET peptide cleavage, 20 min; Potency, µM (doses to about 57.5 µM); 340,000 tested, 1.9% active; active = well fitted falling curve with a large enough effect; inconclusive = small, poorly fitted or top-dose-only effect; inactive = no such curve, though single readings can be large or run the other way; also: the source files actives as falling curves though it sought activators and does not explain the sign; nearly all actives have a fitted effect of over 65% in size
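Buffer: 100 mM Tris/HCl pH8, 100 mM KCl, 0.05% low protease BSA, 2.5% glycerol, 0.01% Tween-20. ClpP 10 microg/mL final; 20 min RT; delta FRET normalized to ADEP and DMSO controls.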
Numbers stand for hits; . = inactive; ? = inconclusive; / = no result given; [ ] = another dose, or the depositor's remark. Sampled rows, rich in hits. Any-hit rate of the full collection: about 8.1%. Unless noted, calls follow the shape of the dose curve; as a rule, active = well fitted curve in the direction sought with a large enough effect; inconclusive = small, poorly fitted or top-dose-only effect, or another doubt; inactive = no such curve, though single readings can be large; an effect the other way counts as inactive or inconclusive.

SMILES | RORgamma inh | VP16 counter | PINK1 modulator | Sfp inh | Epigenetic reg | ClpP mod
CCCCCCC(=O)Nc1c(O)c2ccccc2[nH]c1=O | . | . | . | 50µM | . | ?
Cc1ccc(/C=N/Nc2cn[nH]c(=O)n2)o1 | ? | . | . | 50µM | . | /
COc1cc(NC(=O)c2ccccc2)ccc1NC(=O)c1cc2ccccc2o1 | . | . | . | . | . | ?
S=c1[nH]nc(-c2ccc(Cl)cc2)n1-c1cccnc1 | . | . | . | . | . | .
COc1ccc(CCn2c(C)ccc2C)cc1OC | ? | . | / | . | . | /
COc1ccc(-c2nnc(-c3cccnc3)o2)cc1 | . | . | . | . | . | ?
Cc1cc(C)c2nc(NC(=O)c3cc(C)on3)sc2c1 | 4.47µM | ? | . | . | . | .
CCNC(=S)Nc1cc(-c2ccc(Cl)cc2)[nH]n1 | 6.31µM | 11.2µM | . | . | . | /
COc1ccc(/C=N/Nc2nc3ccccc3[nH]2)cc1OC | . | . | . | 22µM | . | .
CCc1ccc(C(=O)COC(=O)C(Cc2c[nH]c3ccccc23)NC(=O)c2ccc(CC)cc2)cc1 (stereo not drawn) | / | / | . | / | . | .
Cc1c(Cl)cccc1NC(=O)CN1C(=O)COc2ccc(S(=O)(=O)N3CCOCC3)cc21 | / | / | . | / | . | .
COc1cccc(C2(O)CC(C(F)(F)F)=NN2C(=O)c2ccccn2)c1 (stereo not drawn) | 1.58µM | 6.31µM | . | . | . | .
Cc1cccc(C(=O)Nc2ccc(-c3nc4ccccc4s3)cc2Cl)c1 | / | / | . | / | . | 25µM
CC(c1ccc(Cl)cc1)n1c(-c2ccc3ccccc3n2)n[nH]c1=S (stereo not drawn) | 1.78µM | 4.47µM | . | . | . | .
Cc1cccc(NC(=S)NCc2ccccc2)c1C | 4µM | 5.6µM | . | . | / | .
COc1ccc(/C=N/n2c(-c3ccccc3)n[nH]c2=S)cc1 | 5.6µM | 4.5µM | . | . | / | .
COc1cccc(C(=O)N2CCN(Cc3ccccn3)CC2)c1 | . | . | . | 44.7µM | / | .
CC[N+](C)(C)c1ccc(/C=C/c2ccnc3ccccc23)cc1 | / | / | / | / | / | .
COc1ccc(NC(=O)C2CCC(CNS(=O)(=O)c3ccc(Br)s3)CC2)c(OC)c1 (stereo not drawn) | / | / | . | / | . | .
C=CCn1c(=S)[nH]c2sc3c(c2c1=O)CCC3 | 0.1µM | ? | . | . | . | .
CCc1noc(-c2ccc(N3CCCCC3)c([N+](=O)[O-])c2)n1 | / | / | . | / | . | .
COc1ccc(-c2cn3nc(N4CCC(C(=O)Nc5ccccc5OC)CC4)sc3n2)cc1 | / | / | . | / | . | .
Cc1cc(C(=O)N/N=C/c2ccc([N+](=O)[O-])s2)n[nH]1 | . | ? | . | . | . | /
Cc1onc(-c2c(F)cccc2Cl)c1C(=O)Nc1ccc(S(=O)(=O)N2CCOCC2)cc1 | / | / | . | / | / | .
O=C(N/N=C/c1ccccc1O)C1(O)c2ccccc2-c2ccccc21 | 0.562µM | 0.794µM | . | . | . | .
SMILES | RORgamma inh | VP16 counter | PINK1 modulator | Sfp inh | Epigenetic reg | ClpP mod
CCn1c(-c2csc3c2CCC(C)C3)n[nH]c1=S (stereo not drawn) | 2µM | 2.82µM | . | . | . | .
COc1ccccc1CN1CCC2(CCC(CNC(=O)c3ccccc3N(C)C)O2)CC1 (stereo not drawn) | / | / | . | / | / | /
CC(=O)Nc1ccc(NC(=O)c2oc3ccc4c(c3c2C)C(=O)CC(C)(C)O4)cc1 | / | / | . | / | ? | .
COc1cc(NC(=O)c2ccc(C)c(Cl)c2)ccc1NC(=O)c1cc2ccccc2o1 | / | / | . | / | . | .
COCCCNC1=C(C#N)C(=O)NC(c2cccc([N+](=O)[O-])c2)S1 (stereo not drawn) | / | / | . | / | / | .
O=C(Oc1ccc(=O)n(-c2ccccc2)n1)c1ccc(Cl)cc1 | . | . | . | 89µM | . | .
O=c1oc2ccc(Cl)cc2nc1/C=C(\O)c1cccs1 | 8.9µM | 11µM | . | ? | . | .
CCOc1ccc2nc(NC(=O)c3nc(SCc4ccccc4C)ncc3Cl)sc2c1 | / | / | . | / | ? | .
Cc1cccc(C)c1OCC(=O)Nc1ccccc1N1CCCCC1 | . | 17.8µM | ? | . | / | .
O=C(c1ccc(Br)cc1)N1CCN(Cc2ccccc2)CC1 | . | . | . | . | / | .
COc1ccc(-n2c(-c3ccc(Br)cc3)c[n+]3c2CCc2ccccc2-3)cc1 | . | 6.31µM | 28.2µM | . | . | .
CCC(=O)Nc1cccc(-c2nnc(-c3cccc(NC(=O)CC)c3)o2)c1 | ? | . | . | . | . | .
CCN(CC(=O)NC(=O)NC1CCCCC1)Cc1nc2ccccc2c(=O)[nH]1 | 0.56µM | 0.56µM | . | ? | . | .
Cc1ccc(-n2c(SCC(=O)Nc3cccc(Cl)c3)nc3n[nH]c(C)c3c2=N)cc1 | / | / | . | / | . | .
CCOC(=O)C/C(N)=N/NC(=O)c1ccc(Cl)cc1Cl | 7.9µM | ? | . | . | . | /
COc1ccc(-c2cn3ccccc3n2)cc1 | 6.31µM | 12.6µM | . | . | . | .
Brc1ccc(-c2nnc(-c3cccc(Br)c3)o2)cc1 | . | . | . | . | . | .
CNC(=S)N/N=C(\C)c1ccc(-n2ccnc2)cc1 | 8.9µM | ? | / | . | . | .
CCCCCCCCCCCC(CC1OC(=O)C1CCCCCC)OC(=O)C(CC(C)C)NC=O (stereo not drawn) | . | . | / | . | . | /
COc1cc(/C=N/Nc2nc(-c3ccc(S(=O)(=O)N(C)C)cc3)cs2)ccc1O | ? | . | . | 79µM | . | .
S=c1[nH]nc(C2CCCCC2)n1/N=C/c1ccncc1 | ? | . | . | 39.8µM | . | /
CN(C)c1ccc(Nc2ncnc3sc4c(c23)CCCC4)cc1 | / | / | . | / | . | .
O=C1SC(SCc2ccccc2)=N/C1=C\c1ccc(C(=O)O)cc1 | . | . | . | 56µM | . | /
O=C(/C=C/c1ccco1)NCc1ccccn1 | 4.5µM | . | . | . | . | .
Cc1ccc(-c2cc(C(=O)N3CCN(S(=O)(=O)c4ccc(Br)cc4)CC3)[nH]n2)cc1C | / | / | . | / | . | .
CCOc1ccc(-n2cc(-c3ccccc3)c3c(NC4CCCC4)ncnc32)cc1 | / | / | . | / | . | 11µM
CC(O)CCC(=O)NNC1CC(=O)N(c2ccccc2)C1=O (stereo not drawn) | . | . | . | . | . | /

Screening data deposited in PubChem by National Center for Advancing Translational Sciences (NCATS).
